# Source: the supplement of paper PMC10811239
# Experiments:
# Assay in all cases: bioluminescence (viable cell) signal fold change after vs before treatment, normalised to DMSO (ratio); higher = more tumour cell growth / less inhibition
# Details in all cases: 10 µM; treatment time 6 days
# [1] = test system: LEGO organoid PT (PTEN-/-; TP53-/-)
# Method: (§1)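 Luc2-labelled iPSC-derived glioblastoma-like organoids (LEGOs, genotypes PT = PTEN-/-;TP53-/-, PTCC = plus CDKN2A/B-/-, PTN = plus NF1-/-) were treated with 10 uM drug for 6 days (applied every other day) at 37 C. Bioluminescence imaging was done before treatment and 2 days after the last dose. BLI signals were normalised to the DMSO control on the same day and then to the pre-treatment signal (N=3).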
# [2] = test system: LEGO organoid PTCC (PTEN-/-; TP53-/-; CDKN2A-/-; CDKN2B-/-)
# Method: as §1
# [3] = test system: LEGO organoid PTN (PTEN-/-; TP53-/-; NF1-/-)
# Method: as §1
SMILES,bioluminescence [1],bioluminescence [2],bioluminescence [3]
Cn1c(=O)c2[nH]cnc2n(C)c1=O [Theophylline],0.849,1.2,2.42
CCC(C)(C)C(=O)O[C@H]1C[C@@H](C)C=C2C=C[C@H](C)[C@H](CC[C@@H]3C[C@@H](O)CC(=O)O3)[C@H]21 [Simvastatin],1.45,1.71,0.364
C[C@]12CC[C@@H]3c4ccc(O)cc4CC[C@H]3[C@@H]1CC[C@@H]2O [Estradiol],0.389,0.435,1.18
NC(CO)(CO)CO.O=C(c1ccccc1)c1ccc2n1CCC2C(=O)O (stereo unspecified) [Ketorolac tromethamine salt],1.75,1.57,2.19
CCCC(CCC)C(=O)O [Valproic Acid],1.01,0.784,0.834
CN(C)CCC=C1c2ccccc2COc2ccccc21.Cl [Doxepin hydrochloride],1.71,1.05,0.742
CC(C)Cc1ccc(C(C)C(=O)O)cc1 (stereo unspecified) [Ibuprofen],1.56,0.624,1.57
CCN(CC)CC(=O)Nc1c(C)cccc1C.Cl [Lidocaine hydrochloride],1.49,1.11,1.08
CC(C)(Sc1cc(C(C)(C)C)c(O)c(C(C)(C)C)c1)Sc1cc(C(C)(C)C)c(O)c(C(C)(C)C)c1 [Probucol],0.49,0.73,0.748
N[C@@H]1CONC1=O [D-Cycloserine],1.3,1.11,1.69
Cl.OC(CCN1CCCCC1)(c1ccccc1)C1CCCCC1 (racemic) [DL-trihexyphenidyl hydrochloride],1.67,0.966,0.496
Nc1ncnc2c1ncn2[C@@H]1O[C@H](CO)[C@@H](O)[C@H]1O [Adenosine],2.1,0.746,0.654
COc1cc2ncnc(Nc3ccc(F)c(Cl)c3)c2cc1OCCCN1CCOCC1 [Gefitinib],1.78,1.22,2.43
Cc1cccc(N(C)C(=S)Oc2ccc3ccccc3c2)c1 [Tolnaftate],1.01,0.931,1.31
OC(Cn1cncn1)(Cn1cncn1)c1ccc(F)cc1F [Fluconazole],1.04,0.967,1.54
Cc1oncc1C(=O)Nc1ccc(C(F)(F)F)cc1 [Leflunomide],2.01,1.3,3.5
COC(=O)C1=C(C)NC(C)=C(C(=O)OCCN(C)Cc2ccccc2)C1c1cccc([N+](=O)[O-])c1.Cl (stereo unspecified) [Nicardipine hydrochloride],0.99,1.19,1.14
CSCC[C@@H](N)C(=O)O [Methionine],1.1,0.816,1.35
CN(C)CCC[C@@]1(c2ccc(F)cc2)OCc2cc(C#N)ccc21.O=C(O)C(=O)O [Escitalopram Oxalate],1.52,0.773,0.956
CCCN[C@H]1CCc2nc(N)sc2C1.Cl.Cl.O [Pramipexole 2HCl Monohydrate],1.35,0.567,0.629
Cc1nc2c([nH]1)CCN(C(=O)c1ccc(NC(=O)c3ccccc3-c3ccccc3)cc1)c1ccccc1-2.Cl [Conivaptan hydrochloride],0.674,3.25,0.375
CN1C(=O)OC(C)(C)C1=O [Trimethadione],0.57,1.38,0.909
O.O.O.O.[Li][O]C(=O)CC(O)(CC(=O)[O][Li])C(=O)[O][Li] [Lithium citrate tetrahydrate],1.01,0.787,1.25
COc1cc(C(=O)NCc2ccc(OCCN(C)C)cc2)cc(OC)c1OC.Cl [Trimethobenzamide hydrochloride],1.11,0.906,0.646
CC(=O)Oc1ccccc1C(=O)O [Aspirin],0.997,0.785,0.737

SMILES,bioluminescence [1],bioluminescence [2],bioluminescence [3]
O=C(NC1CCN(CCCCC2(C(=O)NCC(F)(F)F)c3ccccc3-c3ccccc32)CC1)c1ccccc1-c1ccc(C(F)(F)F)cc1 [Lomitapide],0.0143,0.124,0
Nc1nc(Cl)nc2c1ncn2[C@H]1C[C@H](O)[C@@H](CO)O1 [Cladribine],1.81,1.17,1.05
CN(C/C=C/c1ccccc1)Cc1cccc2ccccc12.Cl [Naftifine hydrochloride],0.607,1.3,0.535
CCC1=CC2CN(C1)Cc1c([nH]c3ccccc13)[C@](C(=O)OC)(c1cc3c(cc1OC)N(C)[C@H]1[C@@](O)(C(=O)OC)[C@H](OC(C)=O)[C@]4(CC)C=CCN5CC[C@]31[C@@H]54)C2.O=C(O)[C@H](O)[C@@H](O)C(=O)O.O=C(O)[C@H](O)[C@@H](O)C(=O)O (stereo partly specified) [Vinorelbine ditartrate],0.558,0.445,1.54
O.O.O.O.O.O.O.O=C1CN(/N=C/c2ccc(-c3ccc([N+](=O)[O-])cc3)o2)C(=O)[N-]1.O=C1CN(/N=C/c2ccc(-c3ccc([N+](=O)[O-])cc3)o2)C(=O)[N-]1.[Na+].[Na+] [Dantrolene sodium hemiheptahydrate],0.935,2.4,2.84
Nc1ncnc2c1ncn2[C@@H]1O[C@H](CO)[C@@H](O)[C@H]1OP(=O)(O)O [Adenosine-2'-monophosphate],1.31,1.96,1.26
CNCCCC1c2ccccc2C=Cc2ccccc21.Cl [Protriptyline hydrochloride],0.749,0.571,1.14
CCCCS(=O)(=O)N[C@@H](Cc1ccc(OCCCCC2CCNCC2)cc1)C(=O)O [Tirofiban],0.741,1.21,0.848
C[C@]12C=CC(=O)C=C1CC[C@@H]1[C@@H]2C(=O)C[C@@]2(C)[C@H]1CC[C@]2(O)C(=O)CO [Prednisone],1.13,0.989,1.29
CC/C(=C(\c1ccccc1)c1ccc(OCCN(C)C)cc1)c1ccccc1 [Tamoxifen],0.646,0.468,0.103
CC(C)c1c(C(=O)Nc2ccccc2)c(-c2ccccc2)c(-c2ccc(F)cc2)n1CC[C@@H](O)C[C@@H](O)CC(=O)[O-].CC(C)c1c(C(=O)Nc2ccccc2)c(-c2ccccc2)c(-c2ccc(F)cc2)n1CC[C@@H](O)C[C@@H](O)CC(=O)[O-].[Ca+2] [Atorvastatin Calcium],1.09,0.222,0.0875
N[C@@H](Cc1ccc(O)c(O)c1)C(=O)O [Levodopa],0.963,1.76,1.33
CC(C(=O)O)c1ccc(-c2ccccc2)c(F)c1 (stereo unspecified) [Flurbiprofen],1.09,0.856,1.47
COc1cc(Nc2c(C#N)cnc3cc(OCCCN4CCN(C)CC4)c(OC)cc23)c(Cl)cc1Cl [Bosutinib],1.24,0.731,0.669
COc1cc2c(cc1OC)C(=O)C(CC1CCN(Cc3ccccc3)CC1)C2 (stereo unspecified) [Donepezil],0.84,0.645,1.1
O=c1[nH]cnc2c1ncn2[C@H]1CC[C@@H](CO)O1 [Didanosine],0.958,4.18,0.81
Cl.OC(CCN1CCCC1)(c1ccccc1)C1CCCCC1 (stereo unspecified) [Procyclidine hydrochloride],1.48,0.919,0.656
COc1ccccc1OCC(O)COC(N)=O (stereo unspecified) [Methocarbamol],0.829,1.84,2.82
Cl.CN(C)CC\C=C1\c2ccccc2CCc2ccccc12 [Amitriptyline hydrochloride],–,0.794,1.12
NC(=O)OCC(COC(N)=O)c1ccccc1 [Felbamate],–,3.87,0.547
C[C@@H](c1ncncc1F)[C@](O)(Cn1cncn1)c1ccc(F)cc1F [Voriconazole],–,0.587,1.46
N=C(N)NCCCC[C@@H]1NC(=O)CCSSC[C@@H](C(N)=O)NC(=O)[C@@H]2CCCN2C(=O)[C@H](Cc2c[nH]c3ccccc23)NC(=O)[C@H](CC(=O)O)NC(=O)CNC1=O [Eptifibatide],–,0.768,0.917
CCN1CCN(C(=O)N[C@@H](C(=O)N[C@@H]2C(=O)N3[C@@H]2SC(C)(C)[C@@H]3C(=O)[O-])c2ccccc2)C(=O)C1=O.[Na+] [Piperacillin sodium salt],–,1.11,0.935
Cl.Nc1c2c(nc3ccccc13)CCCC2.O [Tacrine hydrochloride hydrate],–,0.819,1.22
